# Test results: publication PMC5540273 (PLoS ONE, 2017)
# Several values for one entry are separate records, joined by “and”; a condition that tells them apart may be missing. Equal entries are not always repeated. Where two headings read alike, the source gives them in different places.
# Legend:
# Conditions in all cases: concentration: 1 μM, replicates: in singlicate, n = 1
# BUB1 = test system: BUB1
# CAMK1B = test system: CAMK1B
# CAMK1D = test system: CAMK1D
# CAMK1G = test system: CAMK1G
# CAMK1 = test system: CAMK1
# CAMK2A = test system: CAMK2A
# CAMK2B = test system: CAMK2B
# CAMK2D = test system: CAMK2D
# CAMK2G = test system: CAMK2G
# CAMK4 = test system: CAMK4
# 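Note: KINOMEscan kinase panel screen.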
SMILES,%Inh (BUB1) [%],%Inh (CAMK1B) [%],%Inh (CAMK1D) [%],%Inh (CAMK1G) [%],%Inh (CAMK1) [%],%Inh (CAMK2A) [%],%Inh (CAMK2B) [%],%Inh (CAMK2D) [%],%Inh (CAMK2G) [%],%Inh (CAMK4) [%],%Inh (BUB1; 1 µM),%Inh (CAMK1B; 1 µM),%Inh (CAMK1D; 1 µM),%Inh (CAMK1G; 1 µM),%Inh (CAMK1; 1 µM),%Inh (CAMK2A; 1 µM),%Inh (CAMK2B; 1 µM),%Inh (CAMK2D; 1 µM),%Inh (CAMK2G; 1 µM),%Inh (CAMK4; 1 µM)
CC(C)(C)n1cnc2c(N)ncnc21 [SKF-97359],52,63,1,0,0,0,0,0,0,0,,,,,,,,,,
CSc1ccc(-c2cc3ncnc(SCC(=O)O)c3s2)cc1,24,0,0,0,0,0,0,0,0,3,,,,,,,,,,
C[C@@H](Oc1cc(-n2cnc3ccc(NC(=O)NC(C)(C)C)cc32)sc1C(N)=O)c1ccccc1Cl [GSK346294],35,32,19,2,11,9,0,18,23,3,,,,,,,,,,
Cl.Nc1ncnc2occ(-c3ccc(NC(=O)Nc4cc(C(F)(F)F)ccc4F)cc3)c12 [SB-707548],17,36,23,0,22,0,0,0,25,32,,,,,,,,,,
O=C(NCCCN1CCOCC1)c1cccc(Nc2nccc(Nc3ccc(Oc4ccccc4)cc3)n2)c1 [GW663929],28,37,33,0,55,3,6,2,0,0,,,,,,,,,,
Cc1ccc(NC(=O)c2ccnc(N3CCN(C)CC3)c2)cc1-c1ccc(C(=O)NCC2CC2)cc1 [GW775604],0,0,0,0,0,0,0,0,0,0,,,,,,,,,,
N#Cc1ccc(-c2cc(-c3c[nH]nc3-c3ccccn3)ccn2)cc1 [GW693028],34,3,1,0,1,0,1,0,13,0,,,,,,,,,,
N#Cc1c(N2CCOCC2)sc(-c2ccn[nH]2)c1-c1ccc(Cl)cc1,13,12,19,72,24,0,0,47,0,4,,,,,,,,,,
Cc1cccc(-c2nc(-c3ccc(S(C)(=O)=O)cc3)sc2-c2ccncc2)c1,25,0,15,9,5,0,0,4,5,0,,,,,,,,,,
Cl.Oc1cccc(Nc2ccnc3cc(-c4ccncc4)ccc23)c1 [GW494601],81,5,5,0,35,0,0,6,29,0,,,,,,,,,,
COC(=O)Nc1nc2cc(Oc3ccc(NC(=O)Nc4cc(F)ccc4F)cc3)ccc2[nH]1.Cl [GW701424],77,27,20,7,4,0,0,20,11,0,,,,,,,,,,
O=C(NCCNc1ccnc(Nc2ccc(F)cc2)n1)c1cc2ccccc2s1 [GSK1379874],49,0,1,0,1,0,0,7,18,0,,,,,,,,,,
NCCNS(=O)(=O)c1ccc(-c2ccnc3[nH]ccc23)cc1 [GSK977617],,,,,,,,,,,69% and 81%,52% and 70%,78% and 72%,44% and 21%,58% and 42%,16% and 6%,2% and 0%,42% and 23%,42% and 20%,59% and 44%
O=C1Cc2cc(Nc3nc(NCc4cccc(S(=O)(=O)C(F)(F)F)c4)ncc3C(F)(F)F)ccc2N1,34,11,0,2,0,0,0,5,8,4,,,,,,,,,,
CCc1nc(-c2cccc(C)c2)c(-c2ccnc(NCc3ccccc3)c2)s1,18,0,6,9,40,11,0,0,10,0,,,,,,,,,,
CCCCCc1nc2c(N)ncnc2n1CCCCC [SKF-97255],0,0,0,15,0,0,0,6,0,21,,,,,,,,,,
